The values below come from PubChem BioAssay (NCATS).

The target in test [1] is Glutathione peroxidase 1 (Homo sapiens) (UniProt P07203). The test can be described thus: Primary qHTS Assay for Inhibitors of Recombinant Selenoprotein Glutathione Peroxidase 1 (GPX1) (AID 1845191). Note: nearly all actives have a fitted effect of over 65% in size. Note: potency is the fitted concentration of half-maximal effect. The conditions noted are these: recombinant GPX1, GR-coupled NADPH fluorescence, 15 min; series mostly up to 48.8 µM. The gist of the method:
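GR-coupled assay: compounds preincubated 30 min at room temperature with GPX1, then reaction started with CHP; final 10 nM GPX1, 1 mM GSH, 0.5 mM CHP, 0.5 mM NADPH, 100 nM GR, 0.01% BSA, pH 7.5 Tris buffer. NADPH fluorescence (340/450 nm) read at 0 and 15 min.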
(In qHTS, concentration-response curves come from the screen itself.)

The target of test [2] is Phospholipid hydroperoxide glutathione peroxidase GPX4 (Homo sapiens) (UniProt P36969). Nature of the test: Primary qHTS Assay for Inhibitors of Recombinant Selenoprotein Glutathione Peroxidase 4 (GPX4) (AID 1845192). Note: nearly all actives have a fitted effect of over 65% in size. Note: potency is the fitted concentration of half-maximal effect. Conditions: recombinant GPX4, GR-coupled NADPH fluorescence, 15 min; series mostly up to 50 µM. An outline of the steps:
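GR-coupled assay: recombinant GPX4 preincubated 30 min with compound at room temperature; final 200 nM GPX4, 1 mM GSH, 0.5 mM cumene hydroperoxide, 0.5 mM NADPH, 100 nM GR, 0.01% BSA, pH 7.5 Tris. NADPH fluorescence (340/450 nm) read at 0 and 15 min.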

For test [3], the target named is Luciferin 4-monooxygenase (Photinus pyralis) (UniProt P08659). Nature of the test: Primary firefly luciferase (FLuc) qHTS assay for identification of artifact compounds. (AID 1845220). Note: nearly all actives have a fitted effect of over 60% in size. Conditions: purified firefly luciferase, luminescence, 5 min; series mostly up to 54.1 µM. An outline of the steps: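 D-luciferin and ATP (10 uM each, final) in Tris acetate buffer pH 7.6 were incubated with compounds for 15 min at room temperature. The reaction was started with 10 nM Photinus pyralis luciferase and luminescence read after 5 min. Percent inhibition was fitted to a 4-parameter Hill equation.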

Test [4] can be described thus: Primary fluorescence-based thiol-reactive (MSTI) qHTS assay for identification of artifact compounds. (AID 1845221).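 Note: thiol-reactive compounds lower the probe fluorescence signal; nearly all actives have a fitted effect of over 65% in size.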 The conditions noted are these: MSTI thiol-reactivity probe, 1 h; series mostly up to 53.8 µM. An outline of the steps: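 MSTI probe at 4 uM final in 2% DMSO/PBS pH 7.4; compounds, 1 h at room temperature in dark. Fluorescence Ex/Em 525/598 nm, normalised to Acetyl-MSTI and MSTI, fitted to 4-parameter Hill.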

The test system of test [5] is Nanoluciferase (engineered Oplophorus gracilirostris luciferase). The test can be described thus: Primary Nanoluciferase (NLuc) qHTS assay for identification of artifact compounds. (AID 1845222). Conditions: NLuc-conditioned medium, Nano-Glo luminescence, 5 min; series mostly up to 54.1 µM. The gist of the method: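 Diluted conditioned medium from NLuc-expressing S16 cells treated with compounds for 15 min at room temperature, then Nano-Glo substrate added; luminescence read after 5 min. Percent inhibition versus no-enzyme and DMSO controls fitted to 4-parameter Hill equation.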

Test [6] in a line: Primary redox qHTS assay for identification of artifact compounds. (AID 1845223). The conditions noted are these: Amplex Red/HRP redox cycling with DTT, fluorescence; series mostly up to 53.8 µM. An outline of the steps: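 Amplex Red (25 uM) and HRP (250 mU/mL) in HBSS, with compounds for 15 min, then 250 uM DTT for 30 min, room temperature, dark. Fluorescence 525/598 nm read; normalized to DMSO and 10 uM DA3003; Hill fit.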

A short description of test [7]: NCATS anti-infectives library activity on HEK293 viability as a counter-qHTS vs the C. elegans viability qHTS (AID 1745854).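 Note: HEK293 cells exposed to compounds for 24 hr before the viability read.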 The conditions noted are these: HEK293 viability counter-screen; series mostly up to 41.8 µM. An outline of the steps: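 HEK293 cells (1,500/well) exposed 24 hr at 37C to 1:5 titrations, up to 41.7 uM final; counter-screen to a C. elegans viability qHTS. Viability by CellTiter-Glo luminescence after 10 min at room temperature; digitonin as control.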

Test [8] in a line: Quantitative High-Throughput drug screen in 47 multiple myeloma cell lines against the NCATS MIPE library collection: FR4_PLB cell viability assay (AID 1918924; note: nearly all actives have a fitted effect of over 35% in size; note: potency is the fitted concentration of half-maximal effect). The conditions noted are these: FR4_PLB myeloma cells viability, CellTiter-Glo ATP, 48 h; series mostly up to 45.8 µM. An outline of the steps: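 Myeloma cell lines, 500 cells per well, exposed to MIPE 4.0 library compounds for 48 h at 37C, 5% CO2. Viability from ATP by CellTiter-Glo luminescence; normalised to DMSO (100%) and media-only (0%) wells.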
(ATP-based viability assays read luminescence as a measure of living cells.)

Test [9] is described as follows: NCATS anti-infectives library activity on the primary C. elegans qHTS viability assay (AID 1745855; calls by dose curve; note: potency is the fitted concentration of half-maximal effect). The conditions noted are these: C. elegans worm area imaging, day 7; series mostly up to 41.8 µM. An outline of the steps:
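Viability read-out is GFP fluorescence of PE254-GFP-FLuc C. elegans, measured by laser cytometry (488 nm) at day 0, 3 and 7. Ten L1 worms per well were incubated 7 days at 21 °C with compounds and bacterial capsules in S medium.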

Structures are written as SMILES. Where “and” joins values, the source holds several entries; their conditions need not be identical. Equal values may be shown once. Records with an inconclusive call do not appear. More than one record can exist for a structure, and the calls need not agree. Calls of active or inactive are those of the source. Unless noted, calls come from the whole dose curve; as a rule, active = well fitted curve in the direction sought with a large enough effect; inconclusive = small, poorly fitted or top-dose-only effect, or another doubt; inactive = no such curve, though single readings can be large; an effect the other way counts as inactive or inconclusive.

Phospholipid hydroperoxide glutathione peroxidase GPX4 (Homo sapiens), sequence (P36969 whole entry, looked up): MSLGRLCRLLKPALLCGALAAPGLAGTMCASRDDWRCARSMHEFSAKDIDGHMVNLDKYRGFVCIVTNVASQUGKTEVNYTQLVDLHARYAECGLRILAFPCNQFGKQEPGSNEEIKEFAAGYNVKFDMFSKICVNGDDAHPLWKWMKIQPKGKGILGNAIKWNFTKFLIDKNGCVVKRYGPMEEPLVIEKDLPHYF
Glutathione peroxidase 1 (Homo sapiens), sequence (P07203 whole entry, looked up): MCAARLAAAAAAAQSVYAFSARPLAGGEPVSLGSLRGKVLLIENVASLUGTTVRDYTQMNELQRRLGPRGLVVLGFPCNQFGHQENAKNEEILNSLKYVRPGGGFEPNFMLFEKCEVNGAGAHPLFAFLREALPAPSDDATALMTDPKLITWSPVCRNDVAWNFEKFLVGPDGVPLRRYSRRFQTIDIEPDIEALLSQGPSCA

For `CN1CCN(Cc2ccc(NC(=O)Nc3ccc(Oc4cc(NC(=O)C5CC5)ncn4)cc3)cc2C(F)(F)F)CC1`, the Potency result in test [1], in [2], in [3], in test [4], in test [5] and in test [6] was “inactive” in each case.
As for `CN(C)Cc1c(C(=O)NCCOc2ccc(C(=O)NO)cc2)oc2ccccc12`, the Potency result in test [7], in test [1], in [2], in test [3] and in test [6] was “inactive” in each case. Moreover, the Potency in test [8] was 0.526 µM (active).
Turning to `COc1cc2c(cc1-c1c(C)noc1C)ncc1[nH]c(=O)n([C@H](C)c3ccccn3)c12`, the Potency result in test [7], in [1], in [2], in test [3], in [4] and in test [5] was “inactive” each time. Also, in [6], the Potency result is “inactive”. The Potency in [8] was 0.833 µM (active).
In the case of `CCN1CCN(Cc2ccc(-c3cc4c(N[C@H](C)c5ccccc5)ncnc4[nH]3)cc2)CC1`, the Potency result in [1] was “inactive”. Moreover, the Potency in [2] was 22.7 µM (active).
As for `CCCNC(=O)Nc1ccc(Oc2ncnc3cc(OC)c(OC)cc23)cc1Cl`, the Potency result in test [1], in test [2], in test [3], in [4], in test [5] and in test [6] was “inactive” throughout.
For the molecule `O=C(Cc1ccc(-c2ccc(OCCN3CCOCC3)cc2)cn1)NCc1ccccc1`, the Potency result in test [1], in [2], in test [3], in test [4], in [5] and in test [6] was “inactive” each time.
For `Cc1cc(Nc2cc(NC(=O)c3c(Cl)cccc3Cl)ccn2)nc(N)n1`, the Potency result in [1] and in test [2] was “inactive” throughout.
Take `Nc1ccn([C@@H]2CS[C@H](CO)O2)c(=O)n1`: the Potency result in [7], in test [1], in [2] and in [8] was “inactive” in each case.
For `CN(C)CC(C)(C)CNc1nn2c(-c3ccccc3)nnc2cc1C1CCC1`, the Potency result in [1], in [2], in [3], in test [4], in [5] and in [6] was “inactive” in each case.
As to `Cn1cncc1[C@@](N)(c1ccc(Cl)cc1)c1ccc2c(c1)c(-c1cccc(Cl)c1)cc(=O)n2C`, the Potency result in [1] and in test [2] was “inactive” each time.
With `CN1CCN(c2ccc3nc(-c4c(N)c5c(F)cccc5[nH]c4=O)[nH]c3c2)CC1`, the Potency result in test [1] and in [2] was “inactive” in each case.
For the molecule `COC(=O)c1ccc2c(C(=Nc3ccc(N(C)C(=O)CN4CCN(C)CC4)cc3)c3ccccc3)c(O)[nH]c2c1`, the Potency entry in [1], in test [2], in test [3], in test [4] and in test [5] was “inactive” each time.
In the case of `C=C1C(=CC=C2CCC[C@]3(C)[C@@H]([C@H](C)C=C[C@H](C)C(C)C)CC[C@@H]23)C[C@@H](O)C[C@@H]1O`, the Potency result in test [1] and in [2] was “inactive” in each case.
Consider `CC(C)C[C@H](NC(=O)CNC(=O)c1cc(Cl)ccc1Cl)B(O)O`, for which the Potency in test [9] is 1.29 µM (active); in test [8], 0.0833 µM (active). Moreover, the Potency entry in test [1] and in test [2] was “inactive” in each case.
Regarding `CC(=O)OCCN1C(=O)c2c(C)nc3ccc(S(=O)(=O)N4CCOCC4)cc3c2C1=O`, the Potency result in test [1] and in test [2] was “inactive” in each case.
With `COc1ccc(-n2nc(C(N)=O)c3c2C(=O)N(c2ccc(N4CCCCC4=O)cc2)CC3)cc1`, the Potency entry in test [7], in [1], in [2], in [3], in test [4] and in test [6] was “inactive” throughout. In addition, the Potency entry in [8] was “inactive”.
Take `CC(C)(C)OC(=O)Nc1ccc(-c2cc(C(=O)NCCCCCCC(=O)NO)no2)cc1`: the Potency result in [7], in test [1] and in [2] was “inactive” throughout. In test [8], the Potency was 1.32 µM (active).
Take `Cc1nc2ccc(CN(C)c3ccc(C(=O)N[C@@H](CCC(=O)O)C(=O)O)s3)cc2c(=O)[nH]1`: the Potency in test [1] was 25.5 µM (active) and inactive and 22.7 µM (active). The Potency result in test [2] was “inactive”.
With `CC(C)(C)c1cc(C(C)(C)C)c(NC(=O)c2c[nH]c3ccccc3c2=O)cc1O`, the Potency entry in test [1] is “inactive”. Besides, in [2], the Potency was 17.8 µM (active).
